# Results taken from PubChem BioAssay AID1347137 (National Center for Advancing Translational Sciences (NCATS), 2019).
# This is one part of the list. Records with an inconclusive call do not appear. Calls of active or inactive are those of the source. The call rests on the fitted dose curve; in most records, active means well fitted inhibition curve with a large enough effect; inconclusive means small, poorly fitted or top-dose-only effect; inactive means no such curve, though single readings can be large or run the other way.
# Assay: qHTS of pediatric cancer cell lines to identify multiple opportunities for drug repurposing: Orthogonal 3D viability screen for Daoy cells
# Details: Daoy 3D spheroid viability, PI/Hoechst imaging, 72 h; series mostly up to 30.7 µM
# Source text: Drug repurposing or repositioning has been offered as a strategy for drug development in oncology programs. This approach has special potential for childhood cancers and other rare or orphan diseases, where the expected return on new drug development has been a disincentive to pharmaceuticals. […] In this project we exploit the poly-pharmacology of drugs to discover new indications via phenotypic screening of a panel of 19 well-characterized cell lines derived from solid tumors seen in children and adolescents. The goal is to identify approved drugs with previously unrecognized anticancer properties that has the potential to reveal new mechanisms and biological processes involved in carcinogenesis or drug resistance. We employed a titration-based paradigm (quantitative high-throughput screening or qHTS), where all compounds were tested at multiple concentrations for their effect on cell viability. Concentration-response curves (CRCs) were derived directly from the primary screen, and both potency and efficacy values were used to identify compounds with robust bioactivity profiles. […] These two assays will be use to validate active compounds and assess the correlation of compound's potency in 2D vs 3D cultures on selected cell lines. Assay Submitter: Nathalia J. Martinez, National Center for Advancing Translational Sciences, National Institutes of Health, Rockville, MD, USA; email: natalia.martinez@nih.gov Shen, M et al. Quantitative high-throughput phenotypic screening of pediatric cancer cell lines identifies multiple opportunities for drug repurposing. Oncotarget 2017 Dec 19;9(4):4758-4772. PMID 29435139.
# The cells were obtained from University of North Carolina (UNC), Pediatric Preclinical Testing Program (PPT), and Coriell Institute (CI). qHTS viability in 3D culture: Cells were assayed in phenol red-free growth media at a density of 1,000 cells/well, with the exception of Daoy, and SH-N-SH which were assayed at 1,500 cells/ well. Thirty muL of cells were dispensed into 384-well, ULA, round bottom plates (Corning) using a Multidrop dispenser. […] Spheroid viability was first determined by high-content imaging using Hoechst 33342 and Propidium Iodide (PI, ThermoFisher Scientific), followed by addition of CellTiter-Glo 3D (Promega). […] Plates were incubated for 30 min at RT on a VWR microplate shaker (300 rpm) and analyzed for luminescence intensity using a ViewLux High-throughput CCD imager equipped with clear filters. […] The data were exported to Excel, and the average fluorescent intensities were used to calculate the ratio of PI over Hoechst, which was used to quantify viability. […]
row,SMILES,Potency
1,CC1(C)O[C@@H]2C[C@@H]3[C@H]4C[C@@H](F)C5=CC(=O)C=C[C@]5(C)[C@@]4(F)[C@@H](O)C[C@]3(C)[C@]2(C(=O)CO)O1,3620 nM (active)
2,CC[C@H]1CN2CCc3cc(OC)c(OC)cc3[C@@H]2C[C@@H]1C[C@H]1NCCc2cc(OC)c(OC)cc21,406 nM (active)
3,CC(NCc1ccc2c(c1)nc(NC(=O)c1ccc(-c3cn[nH]c3)s1)n2CC(C)(C)O)C(C)(C)C (centres undefined),511 nM (active)
4,C=C1C(=CC=C2CCC[C@]3(C)[C@@H]([C@H](C)C=C[C@H](C)C(C)C)CC[C@@H]23)C[C@@H](O)C[C@@H]1O,inactive
